Data published in PubChem BioAssay AID1563 (The Scripps Research Institute Molecular Screening Center, 2009).
Some of the results follow. Unmarked numbers belong to inactive results. Rule as the data show it: active = activation above about 21%; inactive = the rest.

Target: Sphingosine 1-phosphate receptor 1 (Homo sapiens) (UniProt P21453)
Assay: activation of human S1P1 receptor – cell-based, counter-screen for S1P4 agonist project (AID 1563);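 also: 0% = vehicle wells and 100% = reference agonist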
Details: S1P1 agonist cell-based assay, at 4.98 µM, active compounds read high

Chain of Sphingosine 1-phosphate receptor 1 (Homo sapiens) (P21453 whole entry, looked up): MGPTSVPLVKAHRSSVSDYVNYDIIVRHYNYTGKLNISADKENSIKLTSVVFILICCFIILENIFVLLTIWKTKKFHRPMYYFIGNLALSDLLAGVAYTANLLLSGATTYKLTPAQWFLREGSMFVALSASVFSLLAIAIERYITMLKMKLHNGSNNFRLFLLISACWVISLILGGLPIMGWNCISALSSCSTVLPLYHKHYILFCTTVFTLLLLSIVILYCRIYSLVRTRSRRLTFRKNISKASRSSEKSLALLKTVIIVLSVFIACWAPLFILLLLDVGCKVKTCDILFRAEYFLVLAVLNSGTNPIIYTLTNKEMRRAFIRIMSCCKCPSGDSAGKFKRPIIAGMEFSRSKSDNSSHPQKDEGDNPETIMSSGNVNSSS

For `CC(C)N(CC#CCC1(O)c2ccccc2-c2ccccc21)C(C)C`, which activation is on record?
Its activation is 1.18%.
